Several values for one entry are separate records, joined by “and”; a condition that tells them apart may be missing. Identical values can stand only once. Among all 6,400 compounds or so, about 610 (9.5%) were called active. Cut-off read from the data, not from the text of the source: active = activity change below about -70%; inconclusive = no clear call, values can overlap the other calls; inactive = above that. The list comes from a sample in which actives are over-represented; it also holds similar structures and randomly drawn compounds. Some compounds were tested as several samples or in several runs, with calls that do not always agree.
test: Toxoplasma gondii ME49Luc growth in HeLa cells, luciferase, no IFN-y, primary screen (AID 1259421); settings: T. gondii ME49Luc in HeLa, 72 h, stronger effect = lower value, concentration not given here

Structure (SMILES) | activity change, negative = inhibition
O=C(CCCCCN1C(=O)c2cccc3cccc(c23)C1=O)NO | -90.6% (active)
COC(=O)C1=C(C)NC(C)=C(C(=O)NCCCN2CCC(c3ccccc3)(c3ccccc3)CC2)C1c1ccc([N+](=O)[O-])cc1 (stereo not drawn) | -48.9% (inactive)
CN(C)CCOC(=O)COc1ccc(Cl)cc1 | 4.1% (inactive) and 6.57% (inactive)
CNC(=O)c1cnn(-c2nc(N)c3ncn([C@@H]4O[C@H](CO)C(O)C4O)c3n2)c1 (stereo partly drawn) | 7.49% (inactive)
CC(C)C[C@H](NC(=O)[C@@H](COC(C)(C)C)NC(=O)[C@H](Cc1ccc(O)cc1)NC(=O)[C@H](CO)NC(=O)[C@H](Cc1c[nH]c2ccccc12)NC(=O)[C@H](Cc1cnc[nH]1)NC(=O)[C@@H]1CCC(=O)N1)C(=O)N[C@@H](CCCN=C(N)N)C(=O)N1CCC[C@H]1C(=O)NNC(N)=O | 8.64% (inactive)
O=c1[nH]c2cc(Cl)c(Cl)c([N+](=O)[O-])c2[nH]c1=O | 7.55% (inactive)
COc1ccc(NS(=O)(=O)c2ccc(I)cc2)cc1N1CCN(C)CC1 | 0.621% (inactive) and -5.09% (inactive)
OC(CCl)CN1CC[N+]2(CC1)CC[N+]1(CCN(CC(O)CCl)CC1)CC2 (stereo not drawn) | 9.78% (inactive)
CC(=O)Nc1ccc(C(=O)Nc2ccccc2N)cc1 | 31.2% (inactive) and 45.5% (inactive)
Cc1ncc(-c2ccnc(Nc3ccc(S(C)(=O)=O)cc3)n2)n1C(C)C | -84.5% (active)
NC(=O)N1C(=O)C(C(=O)c2cccs2)c2cc(Cl)ccc21 (stereo not drawn) | 8.36% (inactive) and 15.7% (inactive)
COc1cc(F)c(C(C)C)cc1-c1ccc(C(F)(F)F)cc1CN1C(=O)O[C@H](c2cc(C(F)(F)F)cc(C(F)(F)F)c2)[C@H]1C | 13.2% (inactive)
C=CC1CN2CCC1CC2[C@@H](O)c1ccnc2ccc(OC)cc12 (stereo partly drawn) | 21.1% (inactive)
CO[C@@H]1COCC[C@@H]1N[C@@H]1CC[C@@](C(=O)N2CCc3ncc(C(F)(F)F)cc3C2)(C(C)C)C1 | 3.98% (inactive)
O=C(O)c1cc(=O)c2cccc(O)c2[nH]1 | -75.2% (active)
CCOC(=O)C1CN(Cc2ccccc2)C(=O)C1=O (stereo not drawn) | 16.6% (inactive) and 1.66% (inactive)
C[C@@H]1O[C@@]2(CS1)CN1CCC2CC1 (racemic) | 6.56% (inactive)
COc1cc2nccc(Oc3ccc(NC(=O)Nc4cc(C)on4)c(Cl)c3)c2cc1OC | -84.5% (active)
NCCc1ccn[nH]1 | 7.65% (inactive)
CC1CNc2c(cccc2S(=O)(=O)N[C@@H](CCCN=C(N)N)C(=O)N2CC[C@@H](C)C[C@@H]2C(=O)O)C1 (stereo partly drawn) | 9.02% (inactive)
Nc1nc(Cl)nc2c1ncn2C1OC(CO)C(O)C1F (stereo not drawn) | -87.6% (active)
CC1(O)C(O)C(CO)OC1n1ccc(N)nc1=O (stereo not drawn) | 27.1% (inactive)
Oc1c(I)cc(I)c2cccnc12 | -8.85% (inactive) and -77.3% (active)
O=C(O)C(=O)Nc1cccc(-c2nn[nH]n2)c1 | 5.48% (inactive)
CC1(c2ccccc2)OC(C(=O)O)=CC1=O (stereo not drawn) | 15.7% (inactive)
NCC(=O)Nc1ccc(-n2nc(C(F)(F)F)cc2-c2ccc3c(ccc4ccccc43)c2)cc1 | -75.5% (active)

Structure (SMILES) | activity change, negative = inhibition
Cc1cc(=O)oc2c(C=O)c(O)ccc12 | 16.5% (inactive)
O=C1c2ccccc2CCC1CNCCc1ccc(O)cc1 (stereo not drawn) | 9.23% (inactive)
Oc1c(Cl)cc(Cl)c(Cl)c1Cc1c(O)c(Cl)cc(Cl)c1Cl | -88.2% (active) and -95.3% (active)
CCCCNC(=O)c1ccc(Cl)cc1O | -69.9% (inactive)
CCCCC#Cc1nc(NC)c2ncn(C3OC(CO)C(O)C3O)c2n1 (stereo not drawn) | -3.28% (inactive)
COC(=O)C1=C(C)NC(C)=C(C(=O)OCCN2CCN(C(c3ccccc3)c3ccccc3)CC2)C1c1cccc([N+](=O)[O-])c1 (stereo not drawn) | -60.9% (inactive) and -77.5% (active)
Cc1cccc(C2CN(C)CCc3c2cc(O)c(O)c3Cl)c1 (stereo not drawn) | -3.35% (inactive)
CC(=O)NC1=NN(C(C)=O)C(C)(c2ccccc2)S1 (stereo not drawn) | -32.2% (inactive)
CCOCCn1c(N2CCCN(C)CC2)nc2ccccc21 | 16.4% (inactive)
CCCCCCCCNC(=O)C(Cc1ccc(OCc2ccncc2)cc1)NC(=O)C1CCC(CN)CC1 (stereo not drawn) | 20.5% (inactive)
CC(C)CCN1c2nc(Nc3cc(F)c(O)c(F)c3)ncc2N(C)C(=O)C1C (stereo not drawn) | -84.4% (active)
CCCN(CCC)C(=O)C(CCC(=O)O)NC(=O)c1ccccc1 (stereo not drawn) | -0.127% (inactive) and 11.8% (inactive)
CC(=O)O[C@H]1C[C@@]2(C)[C@@H](C[C@@H](O)[C@H]3[C@@]4(C)CC[C@@H](O)[C@@H](C)C4CC[C@@]32C)/C1=C(/CCC=C(C)C)C(=O)O (stereo partly drawn) | -17.8% (inactive)
O=C(Cc1ccccc1)NO | -1.4% (inactive)
C=CCN1CCN(c2nc3ccccc3nc2C#N)CC1 | -7.28% (inactive) and 5.54% (inactive)
Cc1noc(-c2ccc(-c3ccc(CC(=O)O)cc3)cc2)c1NC(=O)O[C@H](C)c1ccccc1 | 6.32% (inactive)
O=c1cc(N2CCOCC2)nc2c3ccccc3ccn12 | 7.41% (inactive)
Oc1ccc([C@@H]2Oc3ccc(O)cc3[C@@H]3CCC[C@@H]32)cc1 | 6.56% (inactive)
CC(=O)NC(Cc1c[nH]c2ccccc12)C(=O)OCc1cc(C(F)(F)F)cc(C(F)(F)F)c1 (stereo not drawn) | -1.95% (inactive)
CNC(=O)c1cccc(NCC(=O)NCCc2ccc(OC)c(OC)c2)c1 | 16.5% (inactive)
C[C@H](NC(=O)c1sccc1OCc1ccc(Cl)cc1)c1ccccc1 | 28.7% (inactive)
CCCn1c(=O)[nH]c(=O)c2[nH]cnc21 | 6.86% (inactive)
Oc1ccc(Nc2nc(-c3ccc(Cl)cc3)cs2)cc1 | 28.7% (inactive)
NC(=O)c1nc(F)c[nH]c1=O | 2.13% (inactive)
O=C(c1cncc(Br)c1)N1CCC(N2CCCC2)CC1 | 15.9% (inactive)
O=C(Nc1ccccc1)c1ccccc1O | 110% (inactive) and 0.394% (inactive)

Structure (SMILES) | activity change, negative = inhibition
CN(C)C1CCN(C(=O)c2ccc(NC(=O)Nc3ccc(-c4nc(N5CCOCC5)nc(N5CCOCC5)n4)cc3)cc2)CC1 | -1.91% (inactive)
CC(=O)O[C@]1(C(C)=O)CCC2C3C=C(C)C4=CC(=O)CC[C@]4(C)C3CC[C@@]21C (stereo partly drawn) | 9.66% (inactive)
CC(=O)OCC(=O)[C@@]1(O)[C@H](OC(C)=O)CC2C3CCC4=CC(=O)C=C[C@]4(C)[C@@]3(F)[C@@H](O)C[C@@]21C (stereo partly drawn) | -7.39% (inactive)
COc1ccccc1S(=O)(=O)Nc1ccc2c(c1)CN(C)C(=O)N2 | 28.4% (inactive)
Cn1ccc2cc3c(cc21)CCN3C(=O)Nc1cccnc1 | 104% (inactive) and 4.22% (inactive)
CCCCc1oc2ccc(NS(C)(=O)=O)cc2c1C(=O)c1ccc(OCCCN(CCCC)CCCC)cc1 | -83.6% (active)
O=[N+]([O-])c1cncn1CCN1CCOCC1 | 23.6% (inactive)
O=C(/C=C\n1cnc(-c2cc(C(F)(F)F)cc(C(F)(F)F)c2)n1)NNc1cnccn1 | -78.8% (active)
C#C[C@]1(O)CC[C@H]2[C@@H]3CCC4=CC(=O)CC[C@@H]4[C@H]3CC[C@@]21C | -67.2% (inactive)
Cc1csc(-c2nnc(Nc3ccc(Oc4ncccc4-c4ccnc(N)n4)cc3)c3ccccc23)c1 | -85.1% (active)
OCCOCCN1CCN(C(c2ccccc2)c2ccc(Cl)cc2)CC1 (stereo not drawn) | -71.5% (active)
COC(=O)[C@H](Cc1cccc(C(=N)N)c1)[C@@H](C)NC(=O)c1ccc(-c2cc[n+]([O-])cc2)cc1 | -6.72% (inactive)
C#C[C@]1(O)CCC2C3CCC4=CC(=O)CC[C@@H]4C3CC[C@@]21CC (stereo partly drawn) | -16.7% (inactive)
Oc1c(Cl)cc(Cl)cc1Sc1cc(Cl)cc(Cl)c1O | -82.5% (active) and -6.64% (inactive)
CC(C)(C)NC(=O)[C@@H]1CC2CCCCC2CN1C[C@@H](O)[C@H](Cc1ccccc1)NC(=O)[C@H](CC(N)=O)NC(=O)c1ccc2ccccc2n1 (stereo partly drawn) | 13.2% (inactive)
O=C1Nc2cc(Cl)ccc2Oc2ccccc21 | 13.7% (inactive)
COc1ncnc(N)c1OC | 8.31% (inactive)
O=c1[nH]nc2c3c(cccc13)NC(CN1Cc3ccccc3C1)=N2 | 12.4% (inactive)
O=P(O)(O)OC(CO)CO | 38% (inactive)
Cc1cc(Cl)ccc1OCCCC(=O)NO | -90% (active)
COc1cccc(CCc2ccccc2OCC[C@@H]2C[C@@H](O)CN2C)c1 | -6.08% (inactive) and -38.5% (inactive)
CC(=O)O[C@]1(C(C)=O)CCC2C3C=C(Cl)C4=CC(=O)CC[C@]4(C)C3CC[C@@]21C (stereo partly drawn) | 2.15% (inactive) and -3.18% (inactive)
CC(=O)N1CCN(C)CC1 | 1.18% (inactive) and 9.84% (inactive)
CC(C)CN(C[C@@H](OP(=O)(O)O)[C@H](Cc1ccccc1)NC(=O)O[C@H]1CCOC1)S(=O)(=O)c1ccc(N)cc1 | -5.19% (inactive)
CCOC(=O)CSCCC1NC(C(=O)O)CS1 (stereo not drawn) | 6.06% (inactive) and 14% (inactive)
CN1CCN(CCCN2c3ccccc3Sc3ccc(Cl)cc32)CC1 | 16.2% (inactive) and 18.1% (inactive)

From PubChem BioAssay AID1259421 (Broad Institute, 2018)
